# Laboratory results as given in PubChem BioAssay.
# Where “and” joins values, the source holds several entries; their conditions need not be identical. Equal entries are not always repeated. Calls of active or inactive are those of the source. Unless noted, no stated cut-off is given here; in the data, active means inhibition above about 80%; inactive means the rest.
# What was measured:
# [1] = biological target: NAD(+) hydrolase SARM1 (Homo sapiens) (UniProt Q6SZW1); assay: blocking NAD cleavage by SARM1 SAM-TIR – cell lysate, NAD-Glo luminescence (AID 1508614;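 active means compound whose remaining NAD level is above about 45 nM, limit read from the data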); conditions: SAM-TIR HEK293T lysate NADase, at 1 µM, stronger effect = higher value
# Chain of NAD(+) hydrolase SARM1 (Homo sapiens) (Q6SZW1 whole entry, looked up): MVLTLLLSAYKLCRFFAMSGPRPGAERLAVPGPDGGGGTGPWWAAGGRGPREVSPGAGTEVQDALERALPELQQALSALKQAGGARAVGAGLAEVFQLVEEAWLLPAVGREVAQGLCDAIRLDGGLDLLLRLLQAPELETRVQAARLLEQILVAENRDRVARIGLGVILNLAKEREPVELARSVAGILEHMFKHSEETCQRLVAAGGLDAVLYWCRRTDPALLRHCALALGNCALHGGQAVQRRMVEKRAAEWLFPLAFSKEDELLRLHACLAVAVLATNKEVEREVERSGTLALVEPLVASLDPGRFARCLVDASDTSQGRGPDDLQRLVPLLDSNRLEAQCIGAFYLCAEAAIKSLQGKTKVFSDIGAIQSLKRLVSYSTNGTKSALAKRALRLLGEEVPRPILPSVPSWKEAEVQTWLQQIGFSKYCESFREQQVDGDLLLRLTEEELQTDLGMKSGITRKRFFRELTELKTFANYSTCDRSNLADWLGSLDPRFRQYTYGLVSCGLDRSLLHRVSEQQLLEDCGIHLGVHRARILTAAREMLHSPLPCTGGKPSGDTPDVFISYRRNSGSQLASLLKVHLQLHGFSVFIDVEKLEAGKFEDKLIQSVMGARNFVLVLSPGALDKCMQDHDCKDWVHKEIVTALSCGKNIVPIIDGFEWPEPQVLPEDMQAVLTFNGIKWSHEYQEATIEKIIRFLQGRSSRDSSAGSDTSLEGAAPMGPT
# [2] = galactose survival enhancers in mitochondrial complex I cybrids – cell-based, galactose medium, ATP luminescence, primary screen (AID 1645843;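 active means z-score of at least 1.8 in each of two replicates, scored against plate mean and spread of sample wells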;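 further: positive z means more ATP and so rescue of galactose-driven cybrid death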); conditions: complex I mutant cybrid cells, 72 h, stronger effect = higher value
# [3] = biological target: Mitogen-activated protein kinase 7 (Homo sapiens) (UniProt Q13164); assay: Gal4-ERK5 driven luciferase induction – cell-based, HTS, primary screen (AID 1508626;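 active means luciferase signal above three times the same-plate solvent-only control wells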;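 further: luciferase driven by Gal4-ERK5 fusion binding five Gal4 sites before minimal TATA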); conditions: HeLa Gal4-ERK5 transactivation, 18 h, at 5 µM, stronger effect = higher value
# Chain of Mitogen-activated protein kinase 7 (Homo sapiens) (Q13164 whole entry, looked up, the tested form may be a part): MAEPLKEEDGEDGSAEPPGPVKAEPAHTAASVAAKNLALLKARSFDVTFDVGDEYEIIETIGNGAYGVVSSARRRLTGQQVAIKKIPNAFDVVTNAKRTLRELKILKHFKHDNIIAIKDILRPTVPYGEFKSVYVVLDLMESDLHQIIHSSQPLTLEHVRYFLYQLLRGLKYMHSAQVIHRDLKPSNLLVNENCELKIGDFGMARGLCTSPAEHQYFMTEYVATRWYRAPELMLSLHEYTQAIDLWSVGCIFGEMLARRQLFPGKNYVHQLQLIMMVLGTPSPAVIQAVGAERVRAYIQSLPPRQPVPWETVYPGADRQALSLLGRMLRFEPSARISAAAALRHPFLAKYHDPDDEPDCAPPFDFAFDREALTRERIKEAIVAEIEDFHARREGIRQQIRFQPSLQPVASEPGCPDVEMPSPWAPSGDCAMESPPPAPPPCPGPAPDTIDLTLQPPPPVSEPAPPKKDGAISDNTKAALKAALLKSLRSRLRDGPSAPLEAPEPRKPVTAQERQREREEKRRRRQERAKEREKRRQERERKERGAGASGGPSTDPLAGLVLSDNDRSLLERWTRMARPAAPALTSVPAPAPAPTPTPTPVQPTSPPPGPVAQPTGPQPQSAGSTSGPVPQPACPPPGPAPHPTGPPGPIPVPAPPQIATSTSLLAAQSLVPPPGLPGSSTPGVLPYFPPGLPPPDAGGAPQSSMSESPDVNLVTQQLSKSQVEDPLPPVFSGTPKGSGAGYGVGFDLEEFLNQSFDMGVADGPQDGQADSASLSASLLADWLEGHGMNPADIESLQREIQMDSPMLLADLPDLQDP
# [4] = growth inhibition, single agent or in combination, cell-based, chromothripsis tumors, cisplatin or BGB combos (AID 1671449); conditions: LFS_MB_P medulloblastoma cells;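 further: cells exposed for 96 hours; 0% = vehicle DMSO and 100% = killing by high DMSO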
# [5] = growth inhibition, single agent and combos, cell-based, chromothripsis tumors, cisplatin or BGB combos (AID 1671450); conditions: HDN33 neuroblastoma cells, stronger effect = higher value;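 further: cells exposed to compound for four days; 0% = vehicle DMSO and 100% = cell killing by high DMSO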
# [6] = growth inhibition, single agents and combos, ICB984, cell-based, cisplatin or BGB combos, synergistic combos for chromothripsis tumors (AID 1671451; call rule not given here;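 further: cells exposed for 96 hours before readout; 0% = vehicle DMSO and 100% = killing by high DMSO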); conditions: ICB984 medulloblastoma cells, drug combinations, stronger effect = higher value
# [7] = growth inhibition, single agents and combos, LFS_MB_1R, cell-based, cisplatin or BGB combos, synergistic combos for chromothripsis tumors (AID 1671452); conditions: LFS_MB_1R medulloblastoma cells, stronger effect = higher value;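 further: cells exposed for 96 hours before readout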
# [8] = growth inhibition, single agents and combos, HTB85, cell-based, BGB or cisplatin IC20 combos, synergistic combos for chromothripsis tumors (AID 1671453); conditions: HTB85 osteosarcoma cells, drug combinations, stronger effect = higher value;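 further: cells exposed for 96 hours before readout; 0% = vehicle DMSO and 100% = high DMSO killing control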
# [9] = growth inhibition, single agents and combos, CRL2098, cell-based, BGB or cisplatin IC20 combos, synergistic combos for chromothripsis tumors (AID 1671454); conditions: CRL2098 osteosarcoma cells, drug combinations, stronger effect = higher value;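 further: cells exposed for 96 h before readout; 0% = vehicle DMSO and 100% = killing by high DMSO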
# [10] = growth inhibition, single agents and combos, HD-MB03, cell-based, BGB or cisplatin IC20 combos, synergistic combos for chromothripsis tumors (AID 1671455; in the data active means inhibition above about 83%;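 further: 0% = vehicle DMSO and 100% = high DMSO as cytotoxic control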); conditions: HD-MB03 medulloblastoma cells, stronger effect = higher value
# [11] = growth inhibition, single agents and combos, UWB1.289, cell-based, BGB or cisplatin combos, synergistic combos for chromothripsis tumors (AID 1671456); conditions: UWB1.289 ovarian carcinoma cells, stronger effect = higher value;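 further: cells exposed to compound for four days; 0% = vehicle DMSO and 100% = killing by high DMSO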
# [12] = growth inhibition, single agents and combos, LFS_MB_2R, cell-based, cisplatin combos, synergistic combos for chromothripsis tumors (AID 1671457); conditions: LFS_MB_2R medulloblastoma cells, stronger effect = higher value;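 further: cells exposed to compound for four days before readout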
# [13] = growth inhibition, MDA-MB-436, cell-based, BGB or cisplatin combos, synergistic combos for chromothripsis tumors (AID 1671458; call rule not given here;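 further: cells exposed for 96 hours; 0% = vehicle DMSO and 100% = killing by high DMSO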); conditions: MDA-MB-436 breast carcinoma growth inhibition, drug combinations, stronger effect = higher value
# [14] = UWB1.289_BRCA1 ovarian cancer growth, cell-based, BGB or cisplatin combinations (AID 1671459); conditions: UWB1.289 BRCA1 ovarian carcinoma, drug combinations, stronger effect = higher value
# [15] = drug combination toxicity in non-malignant astrocytes – cell-based, BGB or cisplatin IC20 combos, cytotoxicity control for chromothriptic childhood tumor combination screen (AID 1671460); conditions: Human astrocytes, viability inhibition, drug combinations, at 0.5 µM, stronger effect = higher value;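 further: cells exposed to compounds for 96 hours before viability readout; 0% = vehicle and 100% = killing control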
# [16] = BT084 cell growth, single and combined drugs, ICGC_MB145, cisplatin and BGB IC40 combos (AID 1671461); conditions: BT084 medulloblastoma cells, drug combinations, stronger effect = higher value;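 further: cells exposed to drugs for 96 hours; 0% = vehicle DMSO and 100% = high DMSO full killing control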
# [17] = RCMB18 cell growth, single agent and combined, cisplatin and BGB IC40 combos (AID 1671462); conditions: RCMB18 medulloblastoma cells, stronger effect = higher value;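 further: cells exposed to compound for four days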
# [18] = CRL1545 cell growth, single agent and combined, cisplatin and BGB IC20 combos (AID 1671464); conditions: CRL1545 osteosarcoma cells, stronger effect = higher value;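 further: cells exposed to compound for 96 hours before readout; 0% = vehicle DMSO and 100% = high DMSO killing control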
# [19] = measured here: combination with BGB IC40, at 0.05 µM
# [20] = measured here: with BGB IC20 combination, at 0.5 µM
# [21] = measured here: with cisplatin IC20 combination, at 0.5 µM
# [22] = measured here: combination with cisplatin, at 0.5 µM
# [23] = measured here: combination with cisplatin, at 5 µM
structure (smiles),measurement,setting,value
CN1CCCCC1CCN1c2ccccc2Sc2ccc(S(C)=O)cc21 (configuration not stated),remaining NAD,[1],10 nM (inactive)
same,z-score,[2],0.175 (inactive) and 0.14 (inactive)
O=c1oc2c(O)c(O)cc3c(=O)oc4c(O)c(O)cc1c4c23,remaining NAD,[1],10 nM (inactive)
same,luciferase signal,[3],60 AU (inactive)
same,inhibition,"[4]; at 0.5 µM, stronger effect = higher value",-26.4% (inactive)
same,inhibition,"[4]; measured here: combination with BGB IC20, at 0.005 µM",13.8%
same,inhibition,"[4]; measured here: combination with BGB IC40, at 0.005 µM",-25.9%
same,inhibition,[4]; [19],-14%
same,inhibition,"[4]; measured here: combination with cisplatin, at 0.5 µM, stronger effect = higher value",-13.4%
same,inhibition,"[4]; measured here: combination with cisplatin, at 5 µM, stronger effect = higher value",-36.9%
same,inhibition,"[5]; BGB combo, at 5 µM",-24.4%
same,inhibition,[5]; at 0.5 µM,-5.05% (inactive)
same,inhibition,"[5]; cisplatin combo, at 5 µM",3.04%
same,inhibition,[5]; [20],-1.3%
same,inhibition,[5]; [21],-3.36%
same,inhibition,"[5]; single agent, at 5 µM",-3.55%
same,inhibition,"[6]; BGB IC20 combo, at 0.005 µM",10.1%
same,inhibition,"[6]; BGB IC40 combo, at 0.005 µM",-45.8%
same,inhibition,"[6]; BGB IC40 combo, at 0.05 µM",-40.1%
same,inhibition,[6]; at 0.5 µM,-16.9% (inactive)
same,inhibition,"[6]; cisplatin combo, at 0.05 µM",-45.7%
same,inhibition,"[6]; cisplatin combo, at 0.5 µM",-24.8%
same,inhibition,"[6]; cisplatin combo, at 5 µM",-34.2%
same,inhibition,"[6]; measured here: 5 uM single agent, at 5 µM",-15.6%
same,inhibition,[7]; at 0.5 µM,-12.6% (inactive)
same,inhibition,[7]; [19],-1.97%
same,inhibition,[7]; [22],-11.4%
same,inhibition,[7]; [23],-1.35%
same,inhibition,[8]; at 0.5 µM,-9.37% (inactive)
same,inhibition,"[8]; measured here: with BGB IC20, at 0.5 µM",-9.05%
same,inhibition,"[8]; measured here: with BGB IC20, at 5 µM",-11.1%
same,inhibition,"[8]; measured here: with cisplatin IC20, at 0.5 µM",-24.3%
same,inhibition,"[8]; measured here: with cisplatin IC20, at 5 µM",-7.84%
same,inhibition,"[8]; single agent, at 5 µM",28.9%
same,inhibition,[9]; at 0.5 µM,-20.7% (inactive)
same,inhibition,"[9]; measured here: combination with BGB at IC20, at 0.5 µM",-5.49%
same,inhibition,"[9]; measured here: combination with cisplatin at IC20, at 0.5 µM",-39.6%
same,inhibition,[10]; at 0.5 µM,11.2% (inactive)
same,inhibition,"[10]; measured here: combo with BGB at IC20, at 0.5 µM",-0.451%
same,inhibition,"[10]; measured here: combo with cisplatin at IC20, at 0.5 µM",-7.75%
same,inhibition,[11]; at 0.5 µM,-3.64% (inactive)
same,inhibition,"[11]; measured here: inhibition with BGB combination, at 0.05 µM",-22.8%
same,inhibition,"[11]; measured here: inhibition with cisplatin combination, at 0.05 µM",-16.6%
same,inhibition,[12]; at 0.5 µM,-23% (inactive)
same,inhibition,[12]; [22],-27.7%
same,inhibition,[12]; [23],-17%
same,inhibition,[13]; at 0.5 µM,-9.5% (inactive)
same,inhibition,"[13]; measured here: BGB combination, at 0.5 µM",-12.3%
same,inhibition,"[13]; measured here: BGB combination, at 5 µM",-25.4%
same,inhibition,"[13]; measured here: cisplatin combination, at 0.5 µM",-5.2%
same,inhibition,"[13]; measured here: cisplatin combination, at 5 µM",-11.4%
same,inhibition,"[14]; BGB combination, concentration series, at 5 µM",12.5%
same,inhibition,[14]; at 0.5 µM,-1.72% (inactive)
same,inhibition,"[14]; cisplatin combination, concentration series, at 5 µM",19.2%
same,inhibition,[15],10.8% (inactive)
same,inhibition,[15]; measured here: combo with BGB IC20,0.281%
same,inhibition,[15]; measured here: combo with cisplatin IC20,16.2%
same,inhibition,[16]; at 0.5 µM,-21.3% (inactive)
same,inhibition,"[16]; cisplatin combination, at 0.5 µM",-17.9%
same,inhibition,"[16]; cisplatin combination, at 5 µM",-19.7%
same,inhibition,"[16]; measured here: BGB IC40 combination 0.05 uM, at 0.05 µM",1.07%
same,inhibition,"[16]; single agent, at 5 µM",-27.1%
same,inhibition,[17]; at 0.5 µM,-15.5% (inactive)
same,inhibition,"[17]; cisplatin combo, at 5 µM",10.7%
same,inhibition,"[17]; measured here: BGB IC40 combination, at 0.05 µM",-24.9%
same,inhibition,[17]; [22],18.1%
same,inhibition,"[17]; single agent, at 5 µM",-30.9%
same,inhibition,[18]; at 0.5 µM,-12.1% (inactive)
same,inhibition,[18]; [20],3.22%
same,inhibition,[18]; [21],-19.8%
same,inhibition,"[18]; single agent, at 0.05 µM",-16%
same,inhibition,"[18]; single agent, at 5 µM",12.2%
